Results taken from PubChem BioAssay AID588719 (Southern Research Specialized Biocontainment Screening …, 2011).
Screen size: about 1,500 compounds; about 920 (61%) were called active. The rule behind the calls is not given here. The set was probably picked from earlier hits. The list shows a part of the results. Measured potencies and affinities stand elsewhere.

Assay: Vero 76 cell cytotoxicity, dose response, cytotoxicity control for VEEV inhibitor project (AID 588719)
Conditions: Vero 76 cells viability, cytotoxicity counter-screen; series mostly up to 25 µM

Structure (SMILES)	outcome
c1ccc(CCNc2ccc3c(c2)Cc2ccccc2-3)nc1	inactive
Cc1cc2ccc3ccccc3c2cc1CN(C)C	inactive
Cc1cccc(C(=O)Nc2ccccc2SCC2CSc3nc4ccccc4c(=O)n32)c1 (stereo not given)	inactive
O=C(CC1C(=O)NC2CCCCC2N1C(=O)c1ccc([N+](=O)[O-])cc1)Nc1ccccc1 (stereo not given)	inactive
CC(=O)C1C(N2CC2)CC2C3CCC4=CC(=O)CCC4(C)C3CCC21C (stereo not given)	inactive
CN1CCN(/N=C/c2ccc(N(c3ccccc3)c3ccccc3)cc2)CC1	inactive
OC1(c2cccs2)CN(c2ccc(Br)cc2)C2=[N+]1CCCS2 (stereo not given)	inactive
Nc1ccccc1/C=C/c1ccccc1N	inactive
CN(C)CCC(=O)C(Cc1ccccc1)c1ccccc1 (stereo not given)	inactive
Cc1nn(-c2ccccc2)nc1C(=O)Nc1nnc(C(F)(F)F)s1	inactive
COc1ccccc1NC(=O)c1nc(S(=O)(=O)Cc2ccccc2)ncc1Cl	inactive
CCCc1nnc(NC(=O)c2nc(S(=O)(=O)Cc3ccc(C)cc3)ncc2Cl)s1	inactive
Cc1ccc(C)c(NS(=O)(=O)c2ccc(-n3cccn3)cc2)c1	inactive
Cc1ccccc1-c1n[nH]c(=S)n1/N=C/c1ccc(-c2ccccc2Br)o1	inactive
O=C(COC(=O)c1ccc(Br)o1)NCc1ccc(Cl)cc1	inactive
Cc1noc(C)c1NC(=O)N(C)C[C@H]1OCc2cnnn2CCCC(=O)N([C@H](C)CO)C[C@@H]1C	inactive
CC(C)(C)C(=O)Nc1sc(-c2ccccc2)cc1C(=O)O	inactive
Nc1cc[n+](CC(=O)c2ccc3c(c2)OCCO3)cc1	inactive
CN(C)c1ccc(C(=O)c2ccc(N(C)C)c3ccccc23)cc1	inactive
O=C(OCC(=O)N1CCOCC1)c1ccc2[nH]c3c(c2c1)CCCC3	inactive
COc1ccc(-n2c(O)c(C=NCCN(C)C)c(=O)[nH]c2=O)cc1	inactive
O=C(Nc1ccc(N2CCCCC2)c(Cl)c1)c1cccnc1	inactive
Cc1c(O)c2ccccc2oc1=O	inactive
CC1=C(C(=O)N2CCOCC2)CC(CC(=O)NC2CCCCC2)C(=O)N1Cc1ccc(C(C)(C)C)cc1 (stereo not given)	inactive
COc1ccc(C2CC(=O)C3=C(C2)NC(C)=C(C#N)C3c2ccc(N(C)C)cc2)cc1 (stereo not given)	inactive
CC(=O)/C(C#N)=C1\NC(=O)C(Cc2ccccc2)S1 (stereo not given)	inactive
CCc1nc(CN2CCCC(C(=O)Nc3ccc(-c4cccc(OC)c4)cc3)C2)c(C)[nH]1 (stereo not given)	inactive

Structure (SMILES)	outcome
COc1ccc(O)c(CN2CCCC(C(=O)Nc3cccc(-n4cccn4)c3)C2)c1 (stereo not given)	inactive
COc1ccc(-c2csc(NC(=S)NC(=O)c3cccs3)n2)cc1Br	inactive
CN(c1ccc(OCC(=O)Nc2ccccc2C(=O)O)cc1)S(=O)(=O)c1ccc(Cl)cc1	inactive
Cc1nn(Cc2c(Cl)cccc2Cl)c(C)c1NC(=O)c1cc(C(C)C)on1	inactive
O=c1[nH]c(SCc2nc3c(cnn3-c3ccccc3)c(=O)[nH]2)nc2ccccc12	inactive
CCN(CC)P(=O)(NC(=O)C(Cl)(Cl)Cl)N(CC)CC.[Cl-].[Cl-].[Cl-].[Nd+3]	inactive
Cc1nc(/C(N)=N/OC(=O)c2ccccc2Cl)c(C(F)(F)F)o1	inactive
C/C(N)=C(/C#N)C(=O)CSc1nnc(-c2ccc(OC(F)F)cc2)o1	inactive
COc1ccc(NC(=O)N(C)C[C@H]2Oc3cc(Br)ccc3S(=O)(=O)N([C@H](C)CO)C[C@@H]2C)cc1	inactive
Cc1[nH]c(=S)[nH]c(=O)c1Cc1c(O)ccc2ccccc12	inactive
CN(C)C1CCc2[nH]c3c(F)cc(F)cc3c2C1 (stereo not given)	inactive
COc1ccc2c(c1)c(CCN)c(C)n2Cc1ccccc1	inactive
Cc1ccc2nc(-c3ccc(NS(=O)(=O)c4c(C)n(C)c(=O)n(C)c4=O)cc3)sc2c1	inactive
COc1cc(NC(=O)C2=C(C)OCCS2)c(Cl)cc1C(=O)NCCCN1CCCC(C)C1 (stereo not given)	inactive
Cc1nn2c(NCCN(C)C)c3c(nc2c1-c1ccccc1)CCC3	inactive
CCOC(=O)C(C(=O)OCC)C(c1ccccc1)N1CCN(c2ccccc2)CC1 (stereo not given)	inactive
OC1(c2cccs2)CN(c2ccc(Cl)cc2)C2=[N+]1CCCC2 (stereo not given)	inactive
Cc1cn([C@H]2C[C@H](O)[C@@H](CCC(=O)NCc3ccc(N(C)C)cc3)O2)c(=O)[nH]c1=O	inactive
CC(C)=CCN1CCN(Cc2nc(C(C)C)cs2)CC1CCO (stereo not given)	inactive
O=C1C(=Cc2ccccc2O)SC(=S)N1CCCN1CCOCC1	inactive
N=C1C(c2nc(-c3ccc(Cl)cc3)cs2)=C(O)CN1CCCN1CCOCC1	inactive
COCCNC(=O)CCCn1c(=O)c2cc(OC)c(OC)cc2n(CC(=O)Nc2ccc(C)c(F)c2)c1=O	inactive
CC(C)(C)c1cc(NC(=O)c2cc(F)c(F)c(F)c2F)no1	inactive
CCN(Cc1ccncc1)C(=O)c1ccccc1NS(=O)(=O)c1ccc(Br)cc1	inactive
COc1cc(OC)cc(C(=O)NCC(=O)OCC(=O)NC2CCCc3ccccc32)c1 (stereo not given)	inactive
COc1cc(OC)cc(C(=O)NCCSc2c[nH]c3ccccc23)c1	inactive
Cc1ccc(C(=O)/C=C/c2ccccc2)o1	inactive

Structure (SMILES)	outcome
O=C(/C=C/c1ccccc1)c1ccccc1	inactive
COc1ccc(C(=O)NCC(=O)NCc2ccc3c(c2)OCO3)cc1[N+](=O)[O-]	inactive
CCOc1ccccc1OCCC(=O)N1CCN(S(=O)(=O)c2ccccc2[N+](=O)[O-])CC1	inactive
O=C(COC(=O)c1ccc(O)cc1)Nc1ccc2c(c1)OCO2	inactive
CCCOc1ccc(Oc2nc(-c3ccncc3)nc3ccccc23)cc1	inactive
COc1ccccc1[C@]1(C)ON(c2ccccc2C(F)(F)F)C1=O	inactive
[O-][n+]1onc2c1CCc1[nH]c(-c3ccccc3)nc1-2	inactive
COc1ccc(C=CC(=O)c2c(OC)cc(OC)c(OC)c2O)cc1	inactive
COc1ccc(/C=C/C(=O)c2cc3cccc(OC)c3oc2=O)cc1	inactive
CCOC(=O)NNc1cc(C(F)(F)F)ccn1	inactive
Cc1ccc(C(=O)Nc2ccccc2SCC2CSc3nc4ccccc4c(=O)n32)cc1 (stereo not given)	inactive
COc1cc2c(cc1NC(=O)c1ccc(C(C)(C)C)cc1)CCCC2	inactive
Cc1ccc(C(C)C)cc1OCC(=O)Nc1nnc(C2CC2)s1	inactive
O=c1oc2ccccc2cc1-c1csc(Nc2ccc(O)cc2)n1	inactive
COc1cccc(NC(=O)c2ncc(Cl)c(Cl)c2Cl)c1	inactive
CCOC(=O)c1ccccc1NC(=O)c1cn(CC)c2nc(C)ccc2c1=O	inactive
COc1ccc(CCn2c(-c3ccco3)nc3ccccc3c2=O)cc1OC	inactive
CCOc1ccccc1C(=O)NC(C(=O)OCn1nnc2ccccc2c1=O)C(C)C (stereo not given)	inactive
CCN1CCN(CCCNC(=O)C2CCCN(c3nc4c(C)cc(C)cc4s3)C2)CC1 (stereo not given)	inactive
CCCOc1ccc(C(=O)NNC(=S)NC(=O)c2cc(-c3ccc(Cl)cc3)nc3ccccc23)cc1	inactive
CCOC(=O)c1c(NC(=O)c2c(-c3ccccc3)noc2C)sc(C)c1-c1ccccc1	inactive
COC(=O)c1c(-c2ccccc2)csc1NC(=O)c1c(-c2ccccc2)noc1C	inactive
O=C(/C=C/c1cccc([N+](=O)[O-])c1)c1ccc2c(c1)OCCO2	inactive
CN1C/C(=C/c2ccsc2)C(=O)/C(=C/c2ccsc2)C1	inactive
O=C(CSC1CN(C(c2ccccc2)c2ccccc2)C1)N/N=C/c1ccc(Cl)cc1Cl	inactive
O=C(CC(=O)N/N=C/c1ccc(F)cc1)N/N=C/c1ccc(F)cc1	inactive
NC(=S)NN=C(c1ccc(F)cc1)C1CC1	inactive

Structure (SMILES)	outcome
CCCCCCCCCCCCCCCC(O)C(N)CO (stereo not given)	inactive
CN1CCN(C(=O)CCN2C(=O)/C(=C\c3ccc(Cl)cc3Cl)SC2=S)CC1	inactive
O=C(N1CCOCC1)N1c2ccccc2Sc2ccccc21	inactive
NC(=O)c1nsc(C(=O)N(c2ccccc2F)C(C(=O)NCc2ccccc2)c2ccc(O)cc2)c1N (stereo not given)	inactive
COC(=O)c1cc2c(N)c(C(=O)c3ccc(Cl)cc3)sc2nc1C(OC)OC	inactive
COc1cc2cc(C(=O)N3CC(COS(C)(=O)=O)c4ccc(O)cc43)[nH]c2c(OC)c1OC (stereo not given)	inactive
COC(=O)c1ccc(/C=C2/SC(=S)N(CCC(=O)N3CCOCC3)C2=O)cc1	inactive
O=C(O)c1ccccc1Nc1ccc(OC(F)F)cc1	inactive
Cc1cc(-c2ccccc2)nc(N2CCN(c3ccccn3)CC2)n1	inactive
COc1cc2[nH]c3c(N4CCN(c5ccccn5)CC4)ncnc3c2cc1OC	inactive
Cc1nc2ccccc2nc(C)c1=NOCc1cccc(F)c1	inactive
Cc1ccc2oc(C(F)(F)C(F)F)cc(=O)c2c1	inactive
O=C(OCc1cn([C@@H]2C[C@H](c3ccc(Cl)cc3)N(C(=O)c3cccs3)C[C@H]2O)nn1)c1ccccc1	inactive
COCCNCC(=O)NC12CC3CC(CC(C3)C1)C2	inactive
CC(OCCN(C)C)C(=O)C12CC3CC(CC(C3)C1)C2 (stereo not given)	inactive
Cc1ncc([N+](=O)[O-])n1CC(=O)NCCc1ccccc1	inactive
CC1N(C)c2cc(NC(=O)c3ccco3)c(P(=O)(Nc3ccc([N+](=O)[O-])cc3)N3CCOCC3)cc2C1(C)C (stereo not given)	inactive
CCC(NC(=O)CCCc1ccccc1)c1ccccc1 (stereo not given)	inactive
CCOc1ccc2nc3cc(NCc4ccc(OC)cc4)ccc3c(N)c2c1	inactive
Cc1ccc(NC(=O)C2CCCN2C(=O)OC(C)(C)C)cc1C (stereo not given)	inactive
COc1ccccc1C=NN=C1c2ccccc2-c2ccccc21	inactive
COc1cccc(-c2ccc(NC(=O)C3CCCN(Cc4cnn(C)c4C)C3)cc2)c1 (stereo not given)	inactive
COc1cccc(-c2ccc(NC(=O)C3CCCN(Cc4cnn(C)c4)C3)cc2)c1 (stereo not given)	inactive
O=C1C2CCCN2C(c2ccc(F)cc2)N1c1ccc(Cl)cc1 (stereo not given)	inactive
